Screening data: PubChem BioAssay, several laboratories
RecA splice inh: inhibitors of M. tuberculosis RecA intein splicing; cell-free RecA intein splicing, fluorescence; P9WHJ3; hit rate 0.75% among 290,000; AID 2221; inhibition, % (concentration not given with the values); in the data active means inhibition above about 30%;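 further: 0% = vehicle wells and 100% = reference inhibitor control wells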
VHR inh abs: blocks human VHR1 dual specificity phosphatase; P51452; recombinant VHR phosphatase, pNPP absorbance; inhibition, % at 13.3 µM; hit rate 0.52% among 290,000; AID 1654; in the data active means inhibition above about 50%
CCHFV vOTU inh: blocks the CCHF virus ovarian tumor domain protease; CCHFV vOTU protease, Pep-AMC fluorescence; inhibition, % at 11.5 µM; hit rate 0.55% among 370,000; in the data active means inhibition above about 30%; further: 0% = vehicle wells with enzyme and 100% = no enzyme wells
SSB-PriA inh: K. pneumoniae PriA-SSBct interaction inhibition; AlphaScreen SSBct-PriA binding, biotinylated peptide; inhibition, % at 33 µM; hit rate 0.6% among 430,000; AID 1272365; in the data active means inhibition mostly above about 37%, no sharp cut-off; inactive means mostly below about 20%;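 further: plate controls were negative control peptide for no effect and reference peptide for full effect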
3CLpro inhibitor: SARS-CoV 3CLpro protease inhibition; P0C6X7; recombinant SARS-CoV 3CLpro, quenched FRET peptide cleavage; inhibition, % at 6 µM; hit rate 0.14% among 290,000; in the data active means inhibition above about 12%
An asterisk follows results filed as active; nt = no result shown; ! = not active in a repeat. Hits are enriched below; roughly 1.7% of the tested compounds scored in any of these assays.

SMILES	RecA splice inh	VHR inh abs	CCHFV vOTU inh	SSB-PriA inh	3CLpro inhibitor
COC(=O)c1ccc(C)c(-n2c(N)c(C(=O)Nc3ccccc3C)sc2=S)c1	nt	nt	nt	39*	nt
O=C(c1cccs1)N(CCCn1ccnc1)c1nc2c(Cl)cccc2s1	nt	nt	nt	77*	nt
CCC(=O)Nc1nc2ccccc2n1CCN(C)C	-1	57*	7	2	-3
N#CC1(N2CCN(C(=O)c3ccccc3)CC2)CCCCC1	-4	54*	2	-17	0
COc1ccc(CN2CCC(n3nccc3NC(=O)c3ccc4c(c3)OCO4)CC2)cc1C	0	52*	0	3	-6
COc1ccc(OC)c(Nc2nc(CC(=O)NCc3ccccc3OC)cs2)c1	nt	nt	nt	17*	nt
COC(=O)c1c(NC(=O)CCCC(=O)O)sc2c1CCC2	-1	-16	-6	73*	-1
COCCCn1c(C)cn2c3c(=O)n(CC(=O)c4ccc(Cl)cc4)c(=O)n(C)c3nc12	nt	nt	nt	-15	nt
Cc1cccc(-n2ccnc2SCC(=O)Nc2ccc3c(c2)OCCO3)c1C	nt	nt	nt	49*	nt
COc1ccc(CN2CCC(Oc3ccc(C(=O)NCc4ccccn4)cc3)CC2)c(F)c1	0	57*	11	4	-6
O=C(CSc1nccn1Cc1ccc(Cl)cc1)Nc1ccc2c(c1)OCCO2	nt	nt	nt	42*	nt
CN(C1CCCCC1)C(CNS(=O)(=O)c1ccccc1)c1ccccc1 (centres undefined)	-1	53*	-6	1	0
N#Cc1cnc(-c2ccccn2)nc1N	nt	nt	nt	83*	nt
Cn1ccnc1N1CCN(C(=O)c2cccs2)CC1	nt	nt	nt	-3	nt
O=C(Cc1ccccc1Cl)N1CCC(n2c(=O)[nH]c3ccc(F)cc3c2=O)CC1	nt	nt	nt	-4	nt
COc1ccc(C(=O)Nc2cc(C)nn2-c2nc3c(cnn3-c3ccc(C)cc3)c(=O)[nH]2)cc1	nt	nt	nt	0	nt
CNc1nc(-c2ccccn2)nnc1-c1ccccc1	3	33	5	91*	4
CC(=O)N(C(C)=O)c1c(C#N)c(C)n(-c2ccccc2)c1C(=O)c1ccccc1	0	6	6	85*	0
O=C(Nc1ccccc1Cl)c1ccccc1Oc1ccc(C(F)(F)F)cc1[N+](=O)[O-]	nt	22	12	47*	2
CCCc1c(C(=O)NN=Cc2c(OC)ccc3ccccc23)nnn1-c1nonc1N	nt	nt	nt	-2	nt
O=C(COC(=O)c1ccc(O)cc1O)Nc1nnc(-c2ccccc2)o1	2	nt	8	57*	nt
C[C@@H]1CCC(=O)N(CC[C@H](Sc2ccc(Br)cc2)c2ccccc2)CC1	nt	nt	16	-14	nt
Fc1ccc(C2=Nc3cccc4cccc(c34)N2)cc1	7	-8	2	3	-1
COc1ccccc1NC(=O)NNC(=O)CCN1CCOCC1	3	57*	-2	-8	-4
c1ccc(-c2ccc3c(c2)NCCN3)cc1	-3	52*	-26	-9	0
SMILES	RecA splice inh	VHR inh abs	CCHFV vOTU inh	SSB-PriA inh	3CLpro inhibitor
O=C(NC1CCCc2c1cnn2-c1ccc(F)cc1F)c1cnccn1 (centres undefined)	0	17	1	-6	2
Oc1ccc(Nc2nc(-c3ccc(O)cc3)cs2)cc1	34*	10	1	34	-6
O=C(Cc1cccc2ccccc12)NCCCOc1cccc2cccnc12	nt	nt	nt	17	nt
COC(=O)c1ccccc1C(=O)N(CCCN(C)C)c1nc2c(OC)ccc(C)c2s1	nt	nt	nt	-7	nt
CCCSc1nnc(Sc2nnnn2-c2ccccc2)s1	47*	-29	3	-13	7
O=C(Nc1ccccc1C(F)(F)F)N1CCN(c2ccc(-c3ccncc3)nn2)CC1	nt	nt	nt	-14	nt
CCOC(=O)c1sc2nc(NC(=O)c3cc(=O)c4ccccc4o3)sc2c1C	nt	nt	nt	7	nt
Cc1cc(C(=O)CCl)c(C)n1CCc1ccccc1	40*	-1	-4	7	8
COc1ccc(NC(=O)NCCn2nc(-c3ccc(OC)c(OC)c3)ccc2=O)cc1	nt	nt	nt	-3	nt
COc1ccc(OC)c(CCNC(=O)C(C)n2nc(C)c3c(C)n(-c4ccccc4)nc3c2=O)c1 (centres undefined)	6	31	2	6	-2
COc1ccc(C)cc1Nc1n[n+](-c2ccccc2)c(-c2cc(OC)c(OC)cc2Br)s1	11	29	7	58*	4
CCC(C)C(=O)Nc1nc(C)c(-c2csc(Nc3cc(Cl)ccc3OC)n2)s1 (centres undefined)	7	27	9	10	8
O=C(COC(=O)c1cccc(O)c1)Nc1nnc(-c2ccccc2)o1	0	nt	-6	43*	nt
O=S1(=O)N=C(Nc2ccc(S(=O)(=O)N3CCCCC3)cc2)c2ccccc21	-4	53*	-1	-28	1
O=C(Nc1ccc2c(c1)OCO2)N1CCCC(c2nnc(-c3cccs3)o2)C1 (centres undefined)	nt	nt	nt	-10	nt
O=[N+]([O-])c1cc(C(F)(F)F)ccc1NC1CCN(Cc2ccccc2)C1 (centres undefined)	7	14	23	43*	-3
COCCN1CCCc2ccc(NS(=O)(=O)c3c(C)c(C)c(C)c(C)c3C)cc21	nt	nt	nt	38*	nt
CC(=O)Nc1nc(CC(=O)NCCOc2ccc(F)cc2)cs1	nt	nt	nt	2	nt
CC(=O)N(CCN(C(C)=O)c1ccccc1)c1ccccc1	-3	-5	-7	-7	0
Clc1nssc1=Nc1ccc(Br)cc1	9	13	1	13	2
COc1cc(OC)cc(C2C(C#N)=C(N)Oc3n[nH]c(-c4cccnc4)c32)c1 (centres undefined)	50*	10	-2	4	5
O=c1[nH]c(C2CCN(S(=O)(=O)c3ccc4c(c3)OCCO4)CC2)nc2c1nnn2Cc1ccccc1	3	53*	12	-1	3
CC(=O)c1ccc(C(=O)N(CCCn2ccnc2)c2nc3c(C)cc(C)cc3s2)cc1	nt	nt	nt	49*	nt
COc1ccc(Br)c(C(=O)N2CC(c3nc(-c4ccco4)no3)C2)c1	nt	nt	nt	5	nt
O=C(Cn1cnc2ccccc2c1=O)NCC#CCOc1cccc(C(F)(F)F)c1	nt	nt	nt	-8	nt
SMILES	RecA splice inh	VHR inh abs	CCHFV vOTU inh	SSB-PriA inh	3CLpro inhibitor
CN1CCN(NC(=O)CSc2cccc3cccnc23)CC1	nt	nt	nt	91*	nt
CCOc1cc(C(c2c(C)[nH][nH]c2=O)c2c(C)[nH][nH]c2=O)ccc1OS(=O)(=O)c1ccccc1	97*	-8	-4	9	-3
O=C(N/N=C/c1cccc([N+](=O)[O-])c1O)c1cccs1	3	56*	4	nt	4
COc1ccc(-n2nc3c(c2NC(=O)C(=O)NCCCn2ccnc2)CSC3)cc1	nt	nt	nt	-8	nt
COc1cccc(NS(=O)(=O)c2ccc3c(c2)N(C(C)=O)CCO3)c1	-1	18	6	4	-1
COc1ccc2nc(N(Cc3ccccc3)C(=O)c3ccno3)sc2c1	nt	nt	nt	0	nt
CN(C)CCN(C(=O)c1ccc2ccccc2c1)c1nc2cc3c(cc2s1)OCO3	nt	nt	20	nt	nt
Oc1cc(-c2cccnc2)cc2cccnc12	nt	nt	-6	54*	nt
Cc1ccc(NC(=O)c2ccccc2NC(=O)c2ccc3c(c2)OCCO3)c(C(=O)c2ccccc2)c1	nt	nt	nt	-9	nt
CC(=O)Nc1ccc(NC2=C(Cl)C(=O)c3ccccc3C2=O)cc1	7	12	2	-8	6
Cc1cccn2c(=O)c(/C=C(\C#N)C(=O)NCc3ccco3)c(N3CCCC(C)C3)nc12 (centres undefined)	-1	55*	4	-3	1
